# High-throughput results (PubChem BioAssay)
# Rows were chosen to be rich in hits. Some 0.82% of all compounds tested hit in one or more screens of this group.
# GPT2 inhibitor = blocks human glutamate pyruvate transaminase 2. Recombinant GPT2, coupled pyruvate oxidase/HRP Amplex Red fluorescence. hit rate 0.25% among 100,000. Potency, µM (highest dose often 57.7 µM), inactives show at the top dose activity change, negative = inhibition, usual class: inhibitors; note: potency is the fitted concentration of half-maximal effect; nearly all actives have a fitted effect of over 60% in size
#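 GPT2 10ng/uL, a-KG 250uM, L-Ala 2mM, HEPES pH7.5 + 0.0001% Tween; 30 min RT. Then Amplex mix (PO/HRP/ThPP), 30 min RT dark, fluorescence. AOA 50uM used as positive control.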
# IP6K1 inhibitor = blocks human inositol hexakisphosphate kinase 1; hit rate 0.81% among 140,000; activity change, % (series mostly up to about 58 µM); Q92551; IP6K1 kinase, ADP-Glo luminescence, 2 h; active compounds read low; AID 1645851; in the data active = activity change below about -25%
# Target sequence (Q92551 whole entry, looked up): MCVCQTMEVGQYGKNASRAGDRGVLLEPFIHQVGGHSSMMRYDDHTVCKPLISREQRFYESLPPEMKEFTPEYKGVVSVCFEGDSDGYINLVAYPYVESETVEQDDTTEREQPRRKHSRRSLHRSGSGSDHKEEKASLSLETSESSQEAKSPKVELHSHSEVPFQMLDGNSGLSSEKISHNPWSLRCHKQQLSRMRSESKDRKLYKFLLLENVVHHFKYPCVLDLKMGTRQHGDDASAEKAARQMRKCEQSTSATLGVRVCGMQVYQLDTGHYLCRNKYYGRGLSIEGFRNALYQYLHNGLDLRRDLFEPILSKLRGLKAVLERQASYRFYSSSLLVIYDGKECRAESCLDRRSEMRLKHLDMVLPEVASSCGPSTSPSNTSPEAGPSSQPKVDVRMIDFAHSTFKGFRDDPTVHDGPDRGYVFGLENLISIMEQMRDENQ
#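 ADP-Glo luminescence measures ADP made by human IP6K1 during a 2 h RT reaction with ATP/IP6 (mix at 1.3 mM/130 uM); top library doses 57.5 and 19.1 uM final.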
# IP6K1 inh cnf = confirmation of human IP6K1 inhibitors; recombinant IP6K1 kinase, ADP-Glo luminescence, 2 h; Potency, µM (series often up to 49 µM), inactives show at the highest dose activity change, negative = inhibition, usual class: inhibitors; shares compounds with IP6K1 inhibitor; hit rate 13% among 1,200; note: potency is the fitted concentration of half-maximal effect; nearly all actives have a fitted effect of over 65% in size
# * marks the source's active call; other numbers are inactive results; i = inactive; ? = inconclusive; · = no result given; ! = a repeat was not active; [ ] = remark or other dose. Unless noted, calls come from the whole dose curve; as a rule, active = well fitted curve in the direction sought with a large enough effect; inconclusive = small, poorly fitted or top-dose-only effect, or another doubt; inactive = no such curve, though single readings can be large; an effect the other way counts as inactive or inconclusive. % is set by controls: 0 for no effect and ±100 for the full control effect.
SMILES,GPT2 inhibitor,IP6K1 inhibitor,IP6K1 inh cnf
CN1CCN(c2nc3c(c(=O)[nH]2)CCN(Cc2ccccc2C#N)CC3)CC1,-11%,9,·
O=C(NCCc1ccccc1F)c1ccc2nccn2c1,1%[88.5 µM],-3,·
CCCc1ccc(-c2nc(C3CCOC3)no2)cc1 (configuration not stated),0%,22,·
CCN1CCN(C(=O)c2ccc3nnc(-c4cc(C(F)(F)F)cc(C(F)(F)F)c4)n3c2)CC1,-3%,-13,·
O=C(NCc1cccc(F)c1)C1CCN(c2nc3ncccc3o2)CC1,0%,19,·
CN1CCN(C(=O)c2cc(-c3cccc(F)c3)nc3c2cnn3C)CC1,·,10,·
Cc1nnc2ccc(N3CCC(N[S+](=O)([O-])c4ccccc4)CC3)nn12,·,-3,·
COc1ccc2nc(N3CCN(C(=O)c4ccco4)CC3)sc2c1,·,1,·
NC(=O)c1ccc(Nc2cnc3ccc(-c4ccccc4)nn23)cc1,-29%[88.5 µM],-29*,-22%
Cc1ccsc1C(=O)N1CCCN(C)c2ccccc21,-2%,-6,·
COCCOC1CCN(C(=O)Nc2cccc(C)c2)CC1,i,-3,·
Cc1oc(C)c2c(=O)cc(-c3ccc4c(c3)OCO4)cc(OC(=O)c3cccc(Cl)c3)c12,·,-23,·
COc1cccc(CNC(=O)Nc2cc(C(=O)NCc3cccc(F)c3)ccc2N2CCCC2)c1,·,-26*,2%
Cc1ccc2nc(-c3ccsc3)c(Nc3ccc(C(C)C)cc3)n2c1,·,22,·
O=C(c1ccccc1-c1nn[nH]n1)N1CCN(CCN2CCOCC2)CC1,-14%,-5,·
O=C(O)c1cccc(CN2C(=O)/C(=C(\c3ccccc3)c3ccc(Cl)cc3)c3ccccc32)c1,i,-26*,21µM*
O=C(NC1CC1)c1cc(-c2ccccc2F)cc2c1OCCN2Cc1cccnc1,-4%[88.5 µM],-26*,?
COC(=O)c1ccccc1NC(=O)c1sc2nc(C)cc(C)c2c1NC(=O)c1ccccc1Cl,·,10,·
Cc1ccc(CNS(=O)(=O)c2c(C)nc3sc(C)cn3c2=O)cc1,·,-27*,5%
Cc1ccc(NC(=O)c2ccc3oc(-c4cccnc4)nc3c2)cc1,i,-6,·
O=C(NCCCN1CCCCCC1)c1ccc2c(c1)sc1nc(-c3ccccc3)cn12,·,-50*,?
CN[C@@H](CO)C(=O)NCc1nc(-c2ccc(C)cc2)c(-c2ccccn2)[nH]1,-5%,-45*,-10%
CCCCN(Cc1ccccc1)S(=O)(=O)c1cc(Br)cc2c1N(C(=O)C1CC1)CC2,·,-8,·
Cc1ccc(NC(=O)CSc2nc3ccc(Br)cc3[nH]2)c(C)c1,·,7,·
COc1ccc(OCC(=O)NCc2ccc3c(c2)CCN3C(=O)c2ccc(F)cc2)cc1,·,-36*,-9%
SMILES,GPT2 inhibitor,IP6K1 inhibitor,IP6K1 inh cnf
Cc1ccc2c(c1)C(c1ccc(F)cc1)N(C(=O)c1cccc(C(F)(F)F)c1)CC(=O)N2 (configuration not stated),·,-26*,?
CCN(CC)S(=O)(=O)c1ccc2c(c1)N(CC(=O)N1CCN(c3cccc(C(F)(F)F)c3)CC1)C(=O)CO2,·,-25*,-2%
COc1ccc(S(=O)(=O)N2CCC3(CC2)CC(N2CCOCC2)CCO3)cc1 (configuration not stated),1%,-26*,-16%
COc1ccc(CCc2nc3cc(-c4c(C)noc4C)ccc3n2C[C@H](C)N2CCOCC2)cc1Cl,-1%,-24,·
CCOC(=O)c1cc2c(=O)n3ccccc3nc2n(Cc2ccco2)c1=NC(=O)c1cccc(F)c1,·,-39*,-4%
CCCCc1nc(Cl)c(CN2CCCC(COc3ccccc3C(=O)NC3CC3)C2)[nH]1 (configuration not stated),i,-8,·
Cc1cn2nc(C(=O)Nc3ccc(F)cc3)cc2c(N(C)Cc2ccccc2)n1,i,15,·
NC(=O)Cc1c[nH]c2ncc(-c3cccc(CO)c3)cc12,i,-27*,?
COc1ccc(S(=O)(=O)N(CC(=O)NCc2ccccc2)c2ccc(C)cc2)cc1OC,·,-26*,-4%
COC[C@@H]1CN(C(=O)c2occc2C)C[C@H]1c1ccccn1,i,18,·
CCCNC(=O)Cc1csc2nc(C)c(-c3cc(C)n(-c4ccc(C(C)C)cc4)n3)c(=O)n12,2%,6,·
Cc1cc(C)c(CNC(=O)c2cc(-c3cnn(C)c3)cc3c2OCCN3C)c(=O)[nH]1,i,-21,·
O=C(O)c1ccccc1Nc1cccc(C(F)(F)F)c1,-6%,-31*,?
COc1ccc(-c2ccc3nc(-c4ccccc4)oc3c2)c(OC)c1OC,-19%,12,·
CC(=O)c1ccc(N2CCN(c3ccc(NC(=O)c4ccc(F)cc4)cc3C(=O)O)CC2)cc1,·,0,·
CC(C)c1ccc(CN2CCc3ncc(C(=O)NCCN4CCNC4=O)n3CC2)cc1,i,20,·
Cc1cc(C)c2oc(C(=O)Nc3ccc(S(=O)(=O)N4CCCCC4)cc3)cc(=O)c2c1,·,-26*,1%
CCCS(=O)(=O)N1CCC2(CC1)CC2c1noc(C)n1 (configuration not stated),i,-2,·
COc1ccc(CCC(C)=O)cc1,i,3,·
O=C(Cc1c[nH]c2ncc(-c3ccc(Cl)cc3)cc12)NCc1cccnc1,-5%[88.5 µM],-25*,-25%
CCC1c2nccn2CCCN1C(=O)CCn1nc(C)cc1C (configuration not stated),i,1,·
CCC1CN(C(=O)Nc2cc(OC)cc(OC)c2)c2ccccc2S1 (configuration not stated),·,-24,·
CCc1c(Cl)c(O)c(Cl)c(O)c1C(=O)O[C@H]1[C@H](O)[C@H](OC)[C@H](OC/C2=C\C=C\C[C@H](O)/C(C)=C\[C@H](CC)[C@@H](O[C@@H]3OC(C)(C)[C@@H](OC(=O)C(C)C)[C@H](O)[C@@H]3O)/C(C)=C/C(C)=C/C[C@@H]([C@@H](C)O)OC2=O)O[C@@H]1C,3%[27.3 µM],-3,·
Cc1ccc2c(c1)cc1c(=O)n(Cc3cccc(Cl)c3)nc(C)n12,·,-30*,-7%
CC(C)CN1C(=O)c2cccn2CC1C(=O)NCCCN1CCOCC1 (configuration not stated),4%,-2,·
SMILES,GPT2 inhibitor,IP6K1 inhibitor,IP6K1 inh cnf
Cc1ccc(Nc2ccnc(N3CCC(C(=O)NCc4ccc5c(c4)OCO5)CC3)n2)cc1,i,-8,·
CCN(CC)S(=O)(=O)c1ccc2c(c1)N(CC(=O)N1CCN(c3ccc(F)cc3)CC1)C(=O)CO2,·,-2,·
COc1ccccc1OC1(C(=O)O)CCN(c2cc(C)nc(N)n2)CC1,0%,-9,·
COc1ccc(NC(=O)C(=O)NCC2(c3ccccc3)CCCC2)c(OC)c1,·,-27*,-2%
COCCN1C(=O)CCc2cc(NC(=O)c3ccc(F)cc3)ccc21,-13%,18,·
CN1CCN(C2=Nc3ccccc3Sc3ccc(Cl)cc32)CC1,?,10,·
COc1ccccc1N1CCN(C2CCCN(Cc3nc(C(N)=O)no3)C2)CC1 (configuration not stated),-19%,5,·
CCc1ccccc1Nc1nn2c(=O)c3ccc(C(=O)NCc4ccccc4Cl)cc3nc2s1,·,-26*,1%
COc1ccc(OC)c(NC(=O)c2cc(-c3ccc[nH]3)n[nH]2)c1,-6%,-5,·
CNC(=O)CCc1ccc2c(c1)CN(C(C)=O)CCO2,i,11,·
CCc1ocnc1C(=O)N1C[C@H]2OC(=O)N(CCCN3CCOCC3)[C@H]2C1,2%,-72*,-11%
COc1cccc(CN2C[C@@H](COCC3CC3)[C@H](c3ccncc3)C2)n1,i,-12,·
Cc1ccccc1CNC(=O)c1sc2ncnc(N(C)C3CCCCC3)c2c1C,·,-28*,-17%
